# PubChem BioAssay (Tox21)
# Results filed as inconclusive are left out. A call without a number means that no potency is given here. Values without a mark were called inactive. Calls of active or inactive are those of the source. Unless noted, calls come from the whole dose curve; as a rule, active = well fitted curve in the direction sought with a large enough effect in the repeat runs; inconclusive = weak or mixed curves; inactive = no such curve, though single readings can be large; an effect the other way counts as inactive or inconclusive.
# Tests used:
# [1] = qHTS assay to identify small molecule antagonists of the thyroid receptor (TR) signaling pathway - cell viability counter screen (AID 743064); note: nearly all actives have a fitted effect of over 50% in size
# In short: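 Fluorescence from CellTiter-Fluor, added after 23.5 h exposure at 37 °C, reported viability of GH3.TRE-Luc cells co-treated with compound and 1 nM T3. Measured in the same wells as the luciferase TR readout.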
# [2] = qHTS assay to identify small molecule antagonists of the thyroid receptor (TR) signaling pathway (AID 743065); note: series mostly up to about 70 µM; nearly all actives have a fitted effect of over 55% in size
# In short: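 Antagonism measured as loss of luciferase signal in GH3 cells stably carrying a TRE-luciferase reporter, co-treated with compound and T3 (1 nM final) for 23.5 h at 37 C. Viability was read in the same well by CellTiter-Fluor.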
# [3] = test system: thyroid hormone receptor (rat, GH3 cells); experiment: qHTS assay to identify small molecule agonists of the thyroid receptor (TR) signaling pathway (AID 743066; calls by dose curve)
# [4] = qHTS assay to identify small molecule antagonists of the estrogen receptor alpha (ER-alpha) signaling pathway - cell viability counter screen (AID 743074; calls by dose curve;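 note: HEK293 cells carrying ER-alpha-UAS-bla reporter stimulated with 17beta-estradiol; nearly all actives have a fitted effect of over 45% in size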)
# [5] = qHTS assay to identify small molecule antagonists of the estrogen receptor alpha (ER-alpha) signaling pathway using the BG1 cell line - cell viability counter screen (AID 743081);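 note: compound given together with 17beta-estradiol as the ER stimulus; series mostly up to about 70 µM; nearly all actives have a fitted effect of over 45% in size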
# [6] = qHTS assay to identify small molecule that activate the aryl hydrocarbon receptor (AhR) signaling pathway - cell viability counter screen (AID 743086); note: nearly all actives have a fitted effect of over 45% in size; note: potency is the fitted concentration of half-maximal effect
# In short: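 Cytotoxicity counter screen: CellTiter-Fluor signal (30 min, 37 C) in 4000 HepG2 cells/well carrying the DRE-luciferase reporter, following 24 h compound exposure at 37 C.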
# [7] = qHTS assay to identify small molecule antagonists of the peroxisome proliferator-activated receptor gamma (PPARg) signaling pathway - cell viability counter screen (AID 743194); note: nearly all actives have a fitted effect of over 55% in size
# In short: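 Viability was measured as CellTiter-Glo luminescence in GeneBLAzer PPARg UAS-bla HEK293H cells. These cells had been exposed 17 h at 37 C to compounds together with rosiglitazone at 50 nM final, with the beta-lactamase readout taken in the same wells.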
# [8] = qHTS assay for small molecule agonists of the antioxidant response element (ARE) signaling pathway (AID 743202; active = well fitted activation curve with a large enough effect in the signal ratio in the repeat runs, not every such curve was filed as active; the % refers to the signal ratio)
# In short: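 Quantitative high-throughput format in HepG2 cells bearing an integrated ARE-beta-lactamase reporter. Compound exposure lasted 16 h at 37 C, and fluorescence was read 2 h after adding LiveBLAzer B/G substrate at room temperature.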
# [9] = qHTS assay for small molecule agonists of the antioxidant response element (ARE) signaling pathway - cell viability counter screen (AID 743203; calls by dose curve; note: nearly all actives have a fitted effect of over 55% in size)
# In short: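 Compounds in DMSO were pinned onto ARE-bla HepG2 cells plated 5 hrs earlier at 2,000 cells/well. Sixteen hours later at 37C/5% CO2, CellTiter-Glo was added and luminescence measured after 30 min at room temperature.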
# [10] = qHTS assay for small molecule activators of the heat shock response signaling pathway - cell viability counter screen (AID 743209); note: nearly all actives have a fitted effect of over 50% in size
# In short: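 Counter screen for cytotoxicity in HeLa HSE-bla reporter cells. Treatment was 5 h at 37 C; viability was detected by luminescent ATP assay (CellTiter-Glo) in the same wells as the beta-lactamase read.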
# Aromatase (Homo sapiens) = Aromatase (Homo sapiens) (UniProt P11511); experiment: qHTS assay to identify aromatase inhibitors (AID 743083); note: series mostly up to about 70 µM; nearly all actives have a fitted effect of over 55% in size
# [11] = qHTS assay to identify aromatase inhibitors - cell viability counter screen (AID 743084); note: potency is the fitted concentration of half-maximal effect
# [12] = biological target: Aryl hydrocarbon receptor (Homo sapiens) (UniProt P35869); experiment: qHTS assay to identify small molecule that activate the aryl hydrocarbon receptor (AhR) signaling pathway (AID 743085);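 note: HG2L7.5c1 human HepG2 liver cells with stably integrated DRE-driven firefly reporter; series mostly up to about 70 µM; nearly all actives have a fitted effect of over 15% in size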
# In short: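 Cell line HG2L7.5c1 (human hepatoma, 20× DRE-luc). Plated, 5 h 37C, compound/DMSO added, 24 h 37C. CellTiter-Fluor 30 min 37C → fluorescence; then ONE-Glo 30 min RT → luminescence.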
# [13] = biological target: Peroxisome proliferator-activated receptor gamma (Homo sapiens) (UniProt P37231); experiment: qHTS assay to identify small molecule agonists of the peroxisome proliferator-activated receptor gamma (PPARg) signaling pathway (AID 743094; active = well fitted activation curve with a large enough effect in the signal ratio in the repeat runs, not every such curve was filed as active; the % refers to the signal ratio)
# In short: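 Following 5 h plating at 37C, PPARg-bla HEK293H cells receive compound or DMSO for 17 h; fluorescence intensity is recorded after LiveBLAzer B/G loading for 1 h at room temperature.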
# [14] = biological target: Peroxisome proliferator-activated receptor gamma (Homo sapiens) (UniProt P37231); experiment: qHTS assay to identify small molecule antagonists of the peroxisome proliferator-activated receptor gamma (PPARg) signaling pathway (AID 743191; calls by dose curve; note: series mostly up to about 63 µM; nearly all actives have a fitted effect of over 30% in size)
# In short: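 Beta-lactamase reporter under UAS control in HEK293H PPARg-bla cells; compound treatment 17 h at 37C. Read-out: fluorescence intensity after 1 h room-temperature incubation with LiveBLAzer B/G FRET substrate.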
# [15] = qHTS assay for small molecule activators of the heat shock response signaling pathway (AID 743210; active = well fitted activation curve with a large enough effect in the signal ratio in the repeat runs, with a control signal flat, not every such curve was filed as active; the % refers to the signal ratio;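 note: HeLa cells with beta-lactamase reporter driven by heat shock elements; series mostly up to about 63 µM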)
# In short: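 HeLa HSE-bla cells, overnight plating; cpd in DMSO 5 h, 37 C; LiveBLAzer B/G FRET substrate 2.5 h RT; fluorescence intensity read.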
# [16] = biological target: Estrogen receptor (Homo sapiens) (UniProt P03372); experiment: qHTS assay to identify small molecule antagonists of the estrogen receptor alpha (ER-alpha) signaling pathway (AID 743069; active = well fitted curve in the direction sought with a large enough effect in the signal ratio in the repeat runs, not every such curve was filed as active; the % refers to the signal ratio)
# In short: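 ER-alpha-UAS-bla GripTite HEK293 line; 2% charcoal-stripped FBS overnight; plated, 4 hr 37C/5% CO2; cpd in DMSO + 17beta-estradiol, 18 hr 37C; LiveBLAzer B/G FRET substrate 2 hr RT; fluorescence intensity.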
# [17] = biological target: Estrogen receptor (Homo sapiens) (UniProt P03372); experiment: qHTS assay to identify small molecule agonists of the estrogen receptor alpha (ER-alpha) signaling pathway (AID 743075; calls by dose curve;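 note: HEK293 GripTite cells with ER-alpha and UAS-driven beta-lactamase reporter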)
# [18] = biological target: Estrogen receptor (Homo sapiens) (UniProt P03372); experiment: qHTS assay to identify small molecule agonists of the estrogen receptor alpha (ER-alpha) signaling pathway using the BG1 cell line (AID 743079); note: nearly all actives have a fitted effect of over 20% in size
# [19] = qHTS assay to identify small molecule antagonists of the estrogen receptor alpha (ER-alpha) signaling pathway using the BG1 cell line (AID 743080; calls by dose curve;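 note: BG1 cells stimulated with 17beta-estradiol alongside compound; series mostly up to about 70 µM; nearly all actives have a fitted effect of over 25% in size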)
# In short: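 Seeding, 24 h rest, compound transfer from DMSO, 17beta-estradiol addition, 21.5 h incubation, CellTiter-Fluor (30 min, 37 C), then ONE-Glo (30 min, room temperature): this sequence was run on BG1-Luc-4E2 reporter cells.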
# Chain of Aromatase (Homo sapiens) (P11511 whole entry, looked up): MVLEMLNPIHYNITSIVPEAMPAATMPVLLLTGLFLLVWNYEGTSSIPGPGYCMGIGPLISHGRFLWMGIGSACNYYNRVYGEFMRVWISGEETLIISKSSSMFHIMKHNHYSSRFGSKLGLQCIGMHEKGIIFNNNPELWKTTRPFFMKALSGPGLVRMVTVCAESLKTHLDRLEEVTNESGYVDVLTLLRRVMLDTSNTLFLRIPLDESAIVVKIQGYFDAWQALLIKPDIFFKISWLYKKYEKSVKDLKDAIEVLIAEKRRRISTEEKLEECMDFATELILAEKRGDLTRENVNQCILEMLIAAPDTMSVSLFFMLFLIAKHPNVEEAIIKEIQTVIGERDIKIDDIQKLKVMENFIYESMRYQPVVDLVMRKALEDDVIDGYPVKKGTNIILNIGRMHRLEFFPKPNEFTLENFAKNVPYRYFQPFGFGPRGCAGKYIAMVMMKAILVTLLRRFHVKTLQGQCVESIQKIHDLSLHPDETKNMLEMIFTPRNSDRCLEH
# Chain of Peroxisome proliferator-activated receptor gamma (Homo sapiens) (P37231 whole entry, looked up): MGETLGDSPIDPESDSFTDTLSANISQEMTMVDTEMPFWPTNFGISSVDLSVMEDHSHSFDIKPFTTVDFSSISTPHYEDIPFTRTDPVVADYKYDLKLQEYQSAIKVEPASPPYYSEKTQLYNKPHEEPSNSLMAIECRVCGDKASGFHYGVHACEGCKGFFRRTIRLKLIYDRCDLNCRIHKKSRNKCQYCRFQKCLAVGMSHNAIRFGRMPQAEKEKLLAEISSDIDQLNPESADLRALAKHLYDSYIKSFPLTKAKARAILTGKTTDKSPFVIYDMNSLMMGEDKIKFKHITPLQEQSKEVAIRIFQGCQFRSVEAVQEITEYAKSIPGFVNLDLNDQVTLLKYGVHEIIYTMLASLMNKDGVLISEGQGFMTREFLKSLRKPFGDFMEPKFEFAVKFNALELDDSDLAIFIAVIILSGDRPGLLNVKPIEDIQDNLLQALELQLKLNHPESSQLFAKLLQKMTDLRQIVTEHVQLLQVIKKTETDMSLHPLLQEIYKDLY
# Chain of Estrogen receptor (Homo sapiens) (P03372 whole entry, looked up): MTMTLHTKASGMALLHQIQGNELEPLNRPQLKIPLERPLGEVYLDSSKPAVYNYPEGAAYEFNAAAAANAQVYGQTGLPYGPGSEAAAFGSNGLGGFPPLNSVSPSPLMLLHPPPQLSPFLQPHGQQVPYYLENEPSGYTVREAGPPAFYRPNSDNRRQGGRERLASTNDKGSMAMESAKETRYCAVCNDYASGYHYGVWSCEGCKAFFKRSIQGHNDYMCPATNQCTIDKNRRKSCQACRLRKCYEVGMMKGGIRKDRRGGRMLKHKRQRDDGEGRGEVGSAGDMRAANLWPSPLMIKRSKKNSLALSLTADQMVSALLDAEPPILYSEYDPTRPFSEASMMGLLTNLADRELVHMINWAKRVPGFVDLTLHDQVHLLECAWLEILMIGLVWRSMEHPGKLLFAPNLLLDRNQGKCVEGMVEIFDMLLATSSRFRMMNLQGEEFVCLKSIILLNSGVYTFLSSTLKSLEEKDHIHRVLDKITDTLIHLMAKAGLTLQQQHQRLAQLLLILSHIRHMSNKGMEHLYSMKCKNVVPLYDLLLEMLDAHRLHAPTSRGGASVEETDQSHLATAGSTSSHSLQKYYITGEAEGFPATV
# Chain of Aryl hydrocarbon receptor (Homo sapiens) (P35869 whole entry, looked up): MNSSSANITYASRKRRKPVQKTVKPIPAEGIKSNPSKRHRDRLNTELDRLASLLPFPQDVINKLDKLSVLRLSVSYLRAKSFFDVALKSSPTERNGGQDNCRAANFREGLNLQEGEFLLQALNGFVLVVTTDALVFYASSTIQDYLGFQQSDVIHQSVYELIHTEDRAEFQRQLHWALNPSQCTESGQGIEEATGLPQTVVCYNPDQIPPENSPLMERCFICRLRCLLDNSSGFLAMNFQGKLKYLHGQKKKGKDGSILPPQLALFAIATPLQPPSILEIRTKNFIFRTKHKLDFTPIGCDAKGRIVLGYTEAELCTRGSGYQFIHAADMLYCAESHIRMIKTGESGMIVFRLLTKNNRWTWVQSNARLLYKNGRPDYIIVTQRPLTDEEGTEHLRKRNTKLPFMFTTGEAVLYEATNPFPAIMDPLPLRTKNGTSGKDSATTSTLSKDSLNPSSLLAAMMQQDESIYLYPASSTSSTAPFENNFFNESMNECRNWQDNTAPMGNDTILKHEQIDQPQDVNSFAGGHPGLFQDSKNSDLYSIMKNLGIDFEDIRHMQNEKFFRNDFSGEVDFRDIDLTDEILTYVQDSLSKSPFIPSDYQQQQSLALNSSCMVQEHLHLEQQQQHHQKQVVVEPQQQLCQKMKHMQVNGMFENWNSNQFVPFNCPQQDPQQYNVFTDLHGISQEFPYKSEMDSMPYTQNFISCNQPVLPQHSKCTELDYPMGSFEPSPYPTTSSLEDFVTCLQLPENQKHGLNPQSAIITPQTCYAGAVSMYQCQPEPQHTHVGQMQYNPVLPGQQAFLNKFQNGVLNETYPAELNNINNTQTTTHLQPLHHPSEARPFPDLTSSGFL
SMILES,Potency [1],Potency [2],Potency [3],Potency [4],outcome [5],Potency [6],outcome [7],Potency [8],outcome [9],outcome [10],outcome (Aromatase (Homo sapiens)),Potency [11],Potency [12],outcome [13],Potency [14],outcome [15],Potency [16],Potency [17],Potency [18],outcome [19]
Cc1cccc(NC(=S)N(C)C)c1,inactive,inactive,inactive,inactive,inactive,inactive,inactive,inactive,inactive,inactive,–,–,–,–,–,–,–,–,–,–
CCOC(=O)OCC/C(SC(=O)OCC)=C(\C)N(C=O)Cc1cnc(C)nc1N,inactive,inactive,inactive,–,–,inactive,inactive,inactive,inactive,inactive,inactive,inactive,inactive,inactive,inactive,inactive,–,–,–,–
CCNC(=O)/C=C/c1cccc(Br)c1,inactive,–,–,inactive,inactive,inactive,inactive,inactive,inactive,inactive,inactive,inactive,–,inactive,inactive,inactive,–,–,–,–
CCCCOC(=O)C(=O)OCCCC,inactive,inactive,inactive,–,inactive,inactive,inactive,inactive,inactive,inactive,inactive,inactive,inactive,inactive,inactive,–,–,–,–,–
COc1cc(C=O)ccc1OC(=O)C(C)C,inactive,inactive,inactive,inactive,inactive,inactive,inactive,inactive,inactive,inactive,inactive,inactive,–,inactive,–,inactive,–,–,–,–
Cc1nc2ccccc2c(=O)o1,–,inactive,inactive,inactive,inactive,inactive,inactive,inactive,inactive,inactive,inactive,inactive,inactive,inactive,inactive,inactive,inactive,inactive,inactive,inactive
O=C(O)c1c(Cl)ccc(Cl)c1Cl,inactive,inactive,–,inactive,inactive,inactive,inactive,inactive,inactive,inactive,inactive,inactive,–,inactive,–,inactive,inactive,inactive,inactive,inactive
C=C(C)[C@@H]1CC[C@@H](C)C[C@@H]1O,inactive,–,–,inactive,inactive,inactive,inactive,inactive,inactive,inactive,inactive,inactive,inactive,inactive,–,inactive,–,–,–,–
COc1ccc(N=Nc2cc(C)c(N=Nc3ccc(S(=O)(=O)O)cc3)cc2OC)cc1,inactive,–,–,inactive,–,48.6 µM (active),inactive,–,inactive,inactive,inactive,48.6 µM (active),–,inactive,–,inactive,–,–,–,–
